Experimental data taken from PubChem BioAssay (EPA / NIEHS).
“And” between values parts separate entries of the source, which are not always exact repeats. Equal entries are not always repeated. Some structures have more than one record in an assay (separate samples or runs), and their calls can disagree. The source made the active and inactive calls. The calls were made as follows: active = hit-call score of the fitted dose curve at least 0.9, where 1 is the maximum; inactive = score below 0.9.

target: X-box-binding protein 1 (Homo sapiens) (UniProt P17861); test: ATG_Xbp1_CIS: Attagene CIS-FACTORIAL HepG2 Assay for human X-box Binding Protein 1 (XBP1) (AID 2282972); conditions: HepG2 XBP1 cis-element reporter, Attagene multiplex; actives raise or lower the signal
Sequence (P17861 whole entry, looked up): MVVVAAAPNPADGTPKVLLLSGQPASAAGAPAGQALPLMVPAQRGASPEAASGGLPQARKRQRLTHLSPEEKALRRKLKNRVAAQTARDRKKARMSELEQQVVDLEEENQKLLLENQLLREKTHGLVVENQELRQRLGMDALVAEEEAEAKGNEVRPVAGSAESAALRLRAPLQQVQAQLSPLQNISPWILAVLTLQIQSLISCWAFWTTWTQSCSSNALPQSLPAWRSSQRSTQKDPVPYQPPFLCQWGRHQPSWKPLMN
Method: ATG_CIS is a cell-based, multiplexed-readout assay that uses HepG2, a human liver cell line, with measurements taken at 24 hours after chemical dosing in a 24-well plate.ATG_Xbp1_CIS is one of 52 assay component(s) measured or calculated from the ATG_CIS assay. It is designed to make measurements of mRNA induction, a form of inducible reporter, as detected with fluorescence intensity signals by Reverse transcription polymerase chain reaction (RT-PCR) and Capillary electrophoresis technology.Data from the assay component ATG_Xbp1_CIS was analyzed into 1 assay endpoint. This assay endpoint, ATG_Xbp1_CIS, was analyzed with bidirectional fitting relative to DMSO as the negative control and baseline of activity. Using a type of inducible reporter, measures of mRNA for gain or loss-of-signal activity can be used to understand the reporter gene at the transcription factor-level as they relate to the gene XBP1. Furthermore, this assay endpoint can be referred to as a primary readout, because this assay has produced multiple assay endpoints where this one serves a reporter gene function. To generalize the intended target to other relatable targets, this assay endpoint is annotated to the dna binding intended target family, where the subfamily is basic leucine zipper.
Human liver HepG2 cells are transiently transfected with multiple reporter transcription units (MRTUs) in 6-well plates using FuGene 6 reagent (Roche; 3 ml FuGene/1 mg DNA). The MRTU constructs are regulated by a cis-regulating element (promoter). […] A major difference between the CIS and TRANS system is that in CIS activities of endogenous TFs are measured, whereas the TRANS assay evaluates changes in activities of exogenous, chimeric NR-Gal4 proteins. […] At the end of 24 hour incubation, total RNA was isolated using TriZol reagent (Invitrogen). The isolated RNA is then reverse-transcribed using oligo(dT) primer and Mo-MLV reverse transcriptase (Invitrogen) with DNAse I (Ambion) treatment for 30 min. The one-tenth of the produced cDNA was amplified by PCR using Taq DNA polymerase (Invitrogen) and two reporter sequence-specific primers. The PCR products were fluorescently labeled by primer extension with 6-arboxyfluorescein (6-FAM) 5'-labeled reporter sequence-specific primer (2 min at 95 C, 20 s at 68 C and 10 min at 72 C) and these products were digested with 5U of HpaI (New England Biolabs) for 2h at 37 C. The fragments were purified using Qiaquick PCR columns (Qiagen), analyzed on an ABI 3130xL genetic analyzer (Applied Biosystems) with peak positions identified by using a set of X-rhodamine (ROX)-labeled MapMarker1000 molecular weight standards (BioVentures). The raw capillary electrophoresis data was processed using Attagraph software (Attagene).

**Q.** Which outcome does the source give for `C=CC(=O)OCCC(F)(F)C(F)(F)C(F)(F)C(F)(F)C(F)(F)C(F)(F)F` here?
**A.** inactive

**Q.** How did the AC50 turn out when `Cc1cc(Cc2cc(C)cc(C(C)(C)C)c2O)c(O)c(C(C)(C)C)c1` was run?
**A.** 25 µM (active)

**Q.** Which outcome does the source give for `O=C1c2ccc(O)c(O)c2C(=O)c2c(O)ccc(O)c21` here?
**A.** inactive

**Q.** With `CCCCCCc1ccc(N)cc1` as the compound, how does the outcome read?
**A.** inactive

**Q.** How did the outcome turn out when `CC1=NN(c2ccccc2)C(=O)C1` was run?
**A.** inactive

**Q.** How did the AC50 turn out when `C=CC(=O)OCCN(CC)CC` was run?
**A.** 29 µM (active)

**Q.** For `CNNCc1ccc(C(=O)NC(C)C)cc1`, which outcome is on record?
**A.** inactive

**Q.** `COCC1CCC(CO)CC1` (stereo not given) was tested. Which outcome did it give?
**A.** inactive

**Q.** How did the outcome turn out when `CC1CCC(CO)CC1` (stereo not given) was run?
**A.** inactive

**Q.** `CCN(CCC#N)c1ccccc1` was tested. Which outcome did it give?
**A.** inactive

**Q.** For `FC(F)(F)C(F)(F)C(F)(F)C(F)(F)I`, which outcome is on record?
**A.** inactive

**Q.** `CCc1ccccc1O` was tested. Which outcome did it give?
**A.** inactive

**Q.** For `CN(C)CCOC(c1ccccc1)c1ccccc1`, which outcome is on record?
**A.** inactive

**Q.** `CC1COCc2cc3c(cc21)C(C)(C)C(C)C3(C)C` (stereo not given) was tested. Which AC50 did it give?
**A.** 73.4 µM (active)

**Q.** Which outcome does the source give for `Oc1ccc(Cc2ccccc2O)cc1` here?
**A.** inactive

**Q.** Which outcome does the source give for `COc1cccc(O)c1` here?
**A.** inactive

**Q.** `CCCCCCCCCC=CCC1CC(=O)OC1=O` (stereo not given) was tested. Which outcome did it give?
**A.** inactive

**Q.** `CN(CCO)S(=O)(=O)C(F)(F)C(F)(F)C(F)(F)C(F)(F)C(F)(F)C(F)(F)C(F)(F)C(F)(F)F` was tested. Which outcome did it give?
**A.** inactive

**Q.** `Nc1ccc(O)c(C(=O)O)c1` was tested. Which outcome did it give?
**A.** inactive

**Q.** With `CCOC(=O)c1nc(C(Cl)(Cl)Cl)n(-c2ccc(Cl)cc2Cl)n1` as the compound, how does the AC50 read?
**A.** 178 µM (active)

**Q.** `c1cc[nH]c1` was tested. Which outcome did it give?
**A.** inactive

**Q.** With `O=C(c1ccccc1)c1ccccc1` as the compound, how does the outcome read?
**A.** inactive

**Q.** For `NNc1nc(-c2ccc([N+](=O)[O-])cc2)cs1`, which outcome is on record?
**A.** inactive

**Q.** How did the outcome turn out when `O=C(c1cc(O)c(O)c(O)c1)c1ccc(O)c(O)c1O` was run?
**A.** inactive

**Q.** `O=C(F)C(F)(F)C(F)(F)C(F)(F)C(F)F` was tested. Which outcome did it give?
**A.** inactive

**Q.** How did the outcome turn out when `CC(C)CCOCCC(C)C` was run?
**A.** inactive

**Q.** With `O=C(NCc1ncc(C(F)(F)F)cc1Cl)c1c(Cl)cccc1Cl` as the compound, how does the outcome read?
**A.** inactive

**Q.** `O=C(CC(=O)C(F)(F)C(F)(F)C(F)(F)F)c1cccs1` was tested. Which AC50 did it give?
**A.** 8.17 µM (active) and 32.9 µM (active)

**Q.** How did the outcome turn out when `Cc1cc(=O)oc2cc(O)ccc12` was run?
**A.** inactive

**Q.** How did the outcome turn out when `O=C1OC(=O)c2cc(-c3ccc4c(c3)C(=O)OC4=O)ccc21` was run?
**A.** inactive

**Q.** With `OCC1CCC(CO)CC1` (stereo not given) as the compound, how does the outcome read?
**A.** inactive

**Q.** Which outcome does the source give for `CC(O)COc1ccccc1` (stereo not given) here?
**A.** inactive

**Q.** For `Nc1ccn([C@@H]2O[C@H](CO)[C@@H](O)C2O)c(=O)n1` (stereo not given in full), which outcome is on record?
**A.** inactive

**Q.** Which outcome does the source give for `O=S(=O)(O)C(F)(F)C(F)(F)C(F)(F)C(F)(F)C(F)(F)C(F)(F)C(F)(F)C(F)(F)C(F)(F)C(F)(F)F` here?
**A.** inactive

**Q.** For `CCOC=O`, which outcome is on record?
**A.** inactive

**Q.** Which outcome does the source give for `O=C1C=CC(=O)N1c1cccc(N2C(=O)C=CC2=O)c1` here?
**A.** inactive

**Q.** How did the outcome turn out when `CC(C)(O)C(=O)c1ccccc1` was run?
**A.** inactive

**Q.** With `CCCCCCCCCCCC(=O)O` as the compound, how does the AC50 read?
**A.** 87 µM (active)

**Q.** And the outcome?
**A.** inactive

**Q.** Which AC50 does the source give for `CCCCCCOC(=O)c1ccc(O)cc1` here?
**A.** 54.6 µM (active)
